Screening results: PubChem BioAssay, Broad Institute
Compounds with a hit are over-represented: about 3.1% of the library has one in this group of screens.
CASP6 VEID inh = caspase-6 (human) enzyme inhibition; 350,000 compounds, 0.53% hits; P55212; purified caspase-6, Z-VEID-R110 cleavage fluorescence; inhibition, % at 12.5 µM;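 active = mean inhibition across replicates at least about 35%, with every replicate also reaching that limit, limit read from the data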
Target sequence (P55212 24-179 limits assumed): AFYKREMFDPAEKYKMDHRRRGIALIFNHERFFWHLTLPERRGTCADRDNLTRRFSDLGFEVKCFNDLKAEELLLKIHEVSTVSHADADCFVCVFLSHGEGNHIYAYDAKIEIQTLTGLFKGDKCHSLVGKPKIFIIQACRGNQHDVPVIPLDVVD
Target sequence (P55212 194-293 limits assumed): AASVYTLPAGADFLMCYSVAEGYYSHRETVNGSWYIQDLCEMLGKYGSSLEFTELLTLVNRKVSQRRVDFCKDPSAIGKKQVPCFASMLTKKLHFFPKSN
FGF22 binding = binders of recombinant human FGF22 by thermal shift; Q9HCT0; SYPRO orange fluorescence; percent of sucrose octasulfate shift, DMSO zero; activity (Tm shift, normalised), % at 9.99 µM; 340,000 compounds, 1.5% hits;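 active = mean Tm shift, scaled 0 neutral to 100 positive control, at about 1.3% or above, every replicate too, limit read from the data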
SIRT5 inh = blocks human SIRT5 desuccinylation of peptide; Purified SirT5, succinyl-peptide AMC, trypsin-coupled fluorescence; inhibition, % at 15 µM; 330,000 compounds, 1.1% hits; in the data active = inhibition above about 15%
Target sequence (Q9NXA8 whole entry, looked up): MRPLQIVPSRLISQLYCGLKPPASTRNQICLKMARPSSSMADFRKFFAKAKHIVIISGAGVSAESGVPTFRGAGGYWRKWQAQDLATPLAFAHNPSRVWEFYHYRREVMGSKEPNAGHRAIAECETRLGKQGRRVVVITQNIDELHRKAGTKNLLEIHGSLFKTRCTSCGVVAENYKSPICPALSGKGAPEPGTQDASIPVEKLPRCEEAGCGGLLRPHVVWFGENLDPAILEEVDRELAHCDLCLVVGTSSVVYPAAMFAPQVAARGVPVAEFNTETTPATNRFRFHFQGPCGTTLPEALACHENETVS
ERAP1 inh = blocks human ERAP1 aminopeptidase activity; inhibition, % at 10.7 µM; AID 652197; 340,000 compounds, 0.15% hits; recombinant ERAP1, Leu-AMC fluorescence, 60 min; Q9NZ08;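 active = mean replicate inhibition of at least 30%, or all replicates individually reaching that 30% level; inactive = mean below 30% and not every replicate reaching it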
Of the large screens only hits and unclear results are named; the others gave an inactive call.

COc1ccc(S(=O)(=O)N2CCCCN3[C@H](CO)[C@@H](c4ccc(C#CC5CC5)cc4)[C@@H]3C2)cc1	SIRT5 inh 20
COc1ccc(C(=O)N2CCC(NC(=O)C(Cc3ccccc3OC)NC(C)=O)CC2)cc1 (stereo not given)	none
CCNc1ccc(S(=O)(=O)NCCN(C)C)cc1[N+](=O)[O-]	none
OCC1(CCc2ccccc2)CCN(Cc2ccccc2Cl)CC1	none
C[C@H]1CN([C@@H](C)CO)S(=O)(=O)c2ccc(C#CCN(C)C)cc2O[C@H]1CN(C)C(=O)C1CCCCC1	none
CCOC(=O)C1(Cc2ccccc2C)CCCN(C(=O)CCn2nccc2C)C1 (stereo not given)	none
CN(C)C(/C=C/Nc1ccc(O)cc1)=C(C#N)C#N	FGF22 binding 44
Cc1cccc2sc(NC(=O)CN3C(=O)NC4(CCCC4)C3=O)nc12	none
Cc1[nH]c2ccccc2c1/C=N/NC(=O)c1cccc([N+](=O)[O-])c1	none (no result: FGF22 binding)
O=C(O)CCS(=O)(=O)Cc1ccccc1Cl	none
Cc1ccc(NC(=O)CCC(=O)NNC(=O)COc2ccc([N+](=O)[O-])cc2)c(C)c1	none
CCNC(=O)Nc1ccc2c(c1)C(=O)N(C)[C@H]1CC[C@H](CC(=O)N[C@H](C)c3ccccc3)O[C@H]1CO2	none
CN(C)C(=O)[C@H]1[C@H](CO)[C@H]2Cn3c(ccc(C4=CCCC4)c3=O)[C@@H]1N2CCC(F)(F)F	none (no result: FGF22 binding)
Cn1cnc2c(N/N=C/c3cccs3)ncnc21	SIRT5 inh 15 (no result: ERAP1 inh)
O=C(C[C@H]1CC[C@@H]2[C@H](COC[C@H](O)CN2S(=O)(=O)c2ccccc2F)O1)NCc1ccccc1F	none
COc1ccc(NC(=O)N(C)C[C@@H]2Oc3ccc(NS(=O)(=O)c4ccc(Cl)cc4)cc3CC(=O)N([C@H](C)CO)C[C@@H]2C)cc1	none
CC(=O)N1[C@@H]2c3ccc(-c4ccc(F)cc4)c(=O)n3C[C@@H]2[C@@H](CO)[C@@H]1C(=O)N(C)C	none (no result: CASP6 VEID inh, ERAP1 inh)
CCC(C)NS(=O)(=O)c1ccc(NC(=O)C2CCCO2)cc1 (stereo not given)	FGF22 binding 43
O=C(/C=C/c1cccs1)Nc1scc(-c2ccccc2)c1C(=O)O	CASP6 VEID inh 54 (no result: FGF22 binding)
O=C(COc1ccc(S(=O)(=O)NC2CCCC2)cc1)NCC1CCCO1 (stereo not given)	FGF22 binding 43
CCCC(=O)NNC(=O)Nc1ccccc1	none
CCCc1ccc(OCC(=O)Nc2cc(S(=O)(=O)CC)ccc2O)cc1	FGF22 binding 44.2 (no result: SIRT5 inh)
Cc1cc(NS(=O)(=O)c2ccc(NC(=O)COc3ccccc3C(C)(C)C)cc2)no1	none
C[C@@H]1CN([C@H](C)CO)C(=O)c2cccc(NC(=O)c3ccc(-c4nccs4)cc3)c2O[C@@H]1CN(C)Cc1ccc(C(=O)O)cc1	none
C[C@H](CO)N1C[C@H](C)[C@@H](CN(C)C(=O)Nc2cc(F)ccc2F)Oc2cc(/C=C/c3ccccc3)ccc2S1(=O)=O	SIRT5 inh 21
CN(C)C(=S)SCC(=O)Nc1ccc(Cl)cc1Cl	FGF22 binding 1.4
COc1ccc(Cn2cc(C(=O)O)c(=O)c3ccccc32)cc1	FGF22 binding 43.2
C#CCOCCOCCOCCNc1nc(N2CCN(C(=O)[C@H](CO)n3cc([C@@H](N)C(C)C)nn3)CC2)nc(N2CCN(C(=O)[C@H](CCCCN)n3cc([C@@H](N)[C@H](C)CC)nn3)CC2)n1	FGF22 binding 43
C[C@@H]1CN([C@@H](C)CO)S(=O)(=O)c2ccc(C#CC(C)(C)O)cc2O[C@@H]1CN(C)Cc1ccc(-c2ccccc2)cc1	SIRT5 inh 19.0
Fc1ccc(-c2csc(=S)[nH]2)cc1	FGF22 binding 43
C=CCN1C(=O)C(CC(=O)Nc2ccc(OCC)cc2)N(Cc2ccccn2)C1=S (stereo not given)	none
Cc1ccc(SCCC(=O)NC2CC2)cc1	SIRT5 inh 16.0
O=C(N/N=C/c1cc(Br)c(O)c(Br)c1O)c1cccnc1	CASP6 VEID inh 40.2
C[C@H]1CCCCO[C@@H](CN(C)Cc2ccc(C(F)(F)F)cc2)[C@@H](C)CN([C@@H](C)CO)C(=O)c2cc(NS(=O)(=O)c3ccc(Cl)cc3)ccc2O1	SIRT5 inh 15.5
CCCNC(=O)c1cc(C2CCCN(S(=O)(=O)c3cccc4cccnc34)C2)on1 (stereo not given)	none (no result: SIRT5 inh)
COc1ccc(CCC(=O)NC2CCCc3ccccc32)cc1OC (stereo not given)	ERAP1 inh 32
Cc1[nH][nH]c(=O)c1/C=N/N1CCOCC1	FGF22 binding 43
Oc1cc(Nc2cccnc2)cc2cccnc12	CASP6 VEID inh 36
O=S(=O)(c1ccc(F)cc1)N1CCCCN2[C@H](CO)[C@H](c3ccc(C#CC4CCCC4)cc3)[C@@H]2C1	SIRT5 inh 23.2
CCn1c(SCC(=O)N(C)C2CCS(=O)(=O)C2)nnc1-c1ccccc1 (stereo not given)	FGF22 binding 43
COc1ccc(OCC(=O)Nc2ccc(NC(=O)c3cccs3)cc2)cc1	SIRT5 inh 102
CC(C)NC(=O)Nc1cccc2c1O[C@H](CN(C)C(=O)Nc1ccc3c(c1)OCO3)[C@@H](C)CN([C@H](C)CO)C2=O	none
C[C@@H]1CN([C@@H](C)CO)C(=O)c2cc(NS(=O)(=O)c3ccc(Cl)cc3)ccc2O[C@@H](C)CCCCO[C@@H]1CN(C)Cc1ccc(C(F)(F)F)cc1	SIRT5 inh 18.2
O=C1OC[C@@H]2CCCN2C(=O)[C@@H](CC(=O)N(CCO)Cc2ccccc2)C/C=C\C[C@@H]1Cc1ccc(F)cc1	FGF22 binding 44.3
O=C(NC1CCCCC1)N1CC(=O)N2[C@H](CO)[C@@H](c3ccc(/C=C/c4ccccc4)cc3)[C@@H]2C1	none (no result: FGF22 binding)
CN(C(=O)C1CCN(S(=O)(=O)c2ccccc2[N+](=O)[O-])CC1)C1CCCCC1	FGF22 binding 44 (no result: SIRT5 inh)
CC(C)(C)[S@@](=O)N1Cc2cc(C(=O)NC3CCCCC3)nc(-c3cccc(Br)c3)c2[C@H]1CCO	none
Cc1ccc(C)c(OCC(=O)NCC(C)(C)N2CCOCC2)c1	none
O=C(NCCNCc1ccccc1)c1ccco1	CASP6 VEID inh 64
CCNC1(C(N)=O)CCN(Cc2ccccc2)CC1	none (no result: SIRT5 inh)
CN(CCC#N)c1ccc(/C=C(\C#N)c2ccccn2)cc1	none
Cc1ccc(C(=O)Nc2scc(-c3ccccc3)c2C(=O)O)cc1	none (no result: ERAP1 inh)
CC(OC(=O)c1ccc(Cl)c([N+](=O)[O-])c1)C(=O)N1CCN(Cc2ccccc2)CC1 (stereo not given)	none
COc1ccc(-c2csc(Nc3ccc(S(=O)(=O)Nc4cc(C)on4)cc3)n2)cc1C	FGF22 binding 44
C[n+]1cccc(C(=O)NCC2CCCO2)c1 (stereo not given)	ERAP1 inh 99 (no result: SIRT5 inh)
COc1cc(/C(C)=N/NC(=O)c2ccc(CSc3nncn3C)cc2)cc(OC)c1OC	FGF22 binding 43
